According to publication PMC12136788:
The full ranking holds about 5,800 sequences; the median of “enrichment r” is about 0.68, and the highest 2% start at about 11. The sample holds the highest values, similar sequences and a random draw of the others, so the mix is not that of the screen.

T1: UNK ZnF1-6 (called full-length) (human, UniProt Q9C0B0 30-357)
T1 sequence: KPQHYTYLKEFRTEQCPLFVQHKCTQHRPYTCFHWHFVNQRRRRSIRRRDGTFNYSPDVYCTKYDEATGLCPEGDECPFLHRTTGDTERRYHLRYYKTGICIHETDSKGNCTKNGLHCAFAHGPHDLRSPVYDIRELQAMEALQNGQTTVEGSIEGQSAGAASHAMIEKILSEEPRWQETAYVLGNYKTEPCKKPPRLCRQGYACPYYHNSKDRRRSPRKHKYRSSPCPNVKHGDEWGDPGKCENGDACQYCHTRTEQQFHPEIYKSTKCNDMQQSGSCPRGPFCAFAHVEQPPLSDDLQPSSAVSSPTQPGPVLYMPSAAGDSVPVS

B1: chr3:23980279:23980388:+|3pUTR|ENSG00000174738|unk|FALSE|unique (ssRNA)
RNA: GGGAGUUCUACAGUCCGACGAUCUUUUUCUUUUCCAAUAUAAAGUUUGCUGAAUGUACAAGAAGAGUUUAUCACUUAGGAUAUAGAAUUUUUUUAGGGGUUGGGGGAGGGGAUCUGUUAGGAAACUGUUACCUAUAAACAAAGCAACAGAGGAUUGAGCAUCA
B2: chr1:6525536:6525637:-|3pUTR|ENSG00000162408|msi1|total|mutant (ssRNA)
RNA: GGGAGUUCUACAGUCCGACGAUCACAGUUUGUGUGCCAUUAAAACAGAGAUUCCUCAGAAAGUUCUUCAGGGACCUGGUUAUCCGAAUCAGGAUAAAAAUAAGGAAACUGGGGCCAUUACAAUGUACCGAGAAGGAAGGAAGACAACAGAGGAUUGAGCAUCA
B3: chr1:85021069:85021276:-|CDS|ENSG00000055732|control|control|control (ssRNA)
RNA: GGGAGUUCUACAGUCCGACGAUCGAUAUGUUUGCCACGUUUGCAAAAAUGCAGCAAAAAAGUUACUUAGUCUGGCUGUUUAGUAGAAUUUACCUCUACUCAUUCAUCAGCCUCUUUAUAUAUAUGAUUUUAAGUCUUUUCAUUCAACAGAGGAUUGAGCAUCA
B4: chr1:42176760:42176861:-|3pUTR|ENSG00000198815|msi1|FALSE|bound_elsewhere (ssRNA)
RNA: GGGAGUUCUACAGUCCGACGAUCGUCGCUCAGAUGUCCUUUGAAGUGGGAGGGAAUCAAUCCGGGGAUAAUUUCAAAUGGAAUAGAGUAUUUUGAUAUUGUUCAUUCAGAGGGUGAUGUGUACAUAUCUAUAUUGUAUAUAUGCAACAGAGGAUUGAGCAUCA
B5: chr8:108778973:108784180:-|three_prime_utr|ENSG00000164841|control|control|control (ssRNA)
RNA: GGGAGUUCUACAGUCCGACGAUCAAGUUUAUUUCACAAACCAACAGCCAGUAAGUGUUUUUGUUCUCUAUGUGUCUUCUAUUUAGAAGAAAAGCCAUGUAAGAUGUAUAAGAAACCACAACCAGCCACACCUAUCCUUCUGAACAACAGAGGAUUGAGCAUCA
B6: ENSG00000072803:stop:overlap|stop_codon|ENSG00000072803|stop_codon|NA|stop_codon (ssRNA)
RNA: GGGAGUUCUACAGUCCGACGAUCCUGGAUACAGUAAACGGAAAGAAUCUUGGAAGAUGCUUGACUGCUGUCUUUUCUCAGACUAGUCUGAAAGGGAAAACCCCCAUUCAUUCUGGAUUGGUGGAUCUGAAGUACAAAAUAUUUCAACAGAGGAUUGAGCAUCA

Each binder was assayed against T1, UNK ZnF1-6 (called full-length) (assay: nsRBNS (natural sequence RNA bind-n-seq); RBNS binding buffer (assumed for nsRBNS): 25 mM Tris pH 7.5, 150 mM KCl, 3 mM MgCl2, 0.01% Triton X-100, 500 ug/ml BSA, 20 U/ml SUPERase-In, 4 C; UNK is unkempt and MSI1 is Musashi-1; names of the RNAs are library labels; protein concentration not given here; high values mean tight binding).

Binder | binding signal [enrichment R]
B1 | 3.03
B2 | 0.553
B3 | 1.95
B4 | 1.26
B5 | 0.507
B6 | 1.04
